POLB inh: DNA polymerase beta (human) inhibition; P06746; Pol beta primer extension/strand displacement, fluorescence kinetic; Potency, µM (highest dose often 114 µM), actives largely listed as inhibitors; 1.3% of 340,000 active
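Human Pol beta at 10 nM; strand-displacement substrate 50 nM final. Compound exposure 15 min at room temperature before start, reaction 10 min at room temperature.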
POLK inh: DNA polymerase kappa (human) inhibition. 0.53% of 400,000 active. Q9UBT6. Potency, µM (titrated, usually from 107 µM), most hits filed as inhibitors. AID 588579. purified Pol kappa, fluorescent DNA synthesis assay, 10 min
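Here, compound and 10 nM enzyme are combined for 15 min at room temperature; adding 50 nM substrate (final) starts DNA synthesis, tracked by fluorescence at 0 and 10 min against buffer-only wells.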
PI4K2A inh: blocks human PI4K2A kinase activity; Q9BTU6; purified PI4K2A, ADP-Glo luminescence, 1 h; hits give low values; activity change, negative = inhibition, % at 76.9 µM; 0.13% of 420,000 active; AID 1346378; in the data active = activity change below about -50%; inconclusive = mostly about -30% to -49%
Target sequence (Q9BTU6 whole entry, looked up): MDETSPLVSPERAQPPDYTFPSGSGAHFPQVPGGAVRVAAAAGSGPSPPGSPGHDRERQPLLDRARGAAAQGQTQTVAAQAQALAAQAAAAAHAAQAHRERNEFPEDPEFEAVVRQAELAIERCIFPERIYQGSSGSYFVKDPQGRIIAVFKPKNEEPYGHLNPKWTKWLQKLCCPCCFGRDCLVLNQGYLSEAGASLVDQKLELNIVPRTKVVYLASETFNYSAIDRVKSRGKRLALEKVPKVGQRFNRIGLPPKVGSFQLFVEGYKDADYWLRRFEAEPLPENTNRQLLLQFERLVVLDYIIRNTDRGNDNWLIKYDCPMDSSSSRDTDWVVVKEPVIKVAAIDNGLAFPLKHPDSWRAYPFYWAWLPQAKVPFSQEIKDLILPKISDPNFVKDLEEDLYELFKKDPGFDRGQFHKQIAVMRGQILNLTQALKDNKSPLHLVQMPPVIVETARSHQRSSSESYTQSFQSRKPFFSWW
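In this quantitative HTS, ADP production by PI4K2A was quantified luminescently after 1 h at ambient temperature; 100 microM adenosine served as plate-quality control.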
Pol iota inh: DNA polymerase iota (human) inhibition. AID 588590. 1% of 390,000 active. Pol iota fluorescent replication assay, 10 min. Q9UNA4. Potency, µM (top dose mostly 115 µM), usual class: inhibitors
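Pol iota at 10 nM preincubated 15 min with compounds at room temperature; reaction started with fluorescent substrate, 50 nM final. Fluorescence read kinetically at 0 and 10 min; buffer-only wells as negative control.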
PI5P4K alpha inh: PI5P4K alpha (human) kinase inhibition. 1.2% of 330,000 active. PI5P4Kalpha enzyme, ADP-Glo luminescence, 60 min; hits give low values. AID 652105. P48426. max response, %; active = max response of -50% or lower; inconclusive = between -30% and -50%; inactive = -30% or higher; also: value at the top dose of about 77 µM
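Luminescence from ADP-Glo served as readout of PI5P4Kalpha activity in a qHTS format. Reaction: enzyme, substrate, compound, ATP at 5 microM final, 60 min at RT.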
POLH inh: blocks human DNA polymerase eta activity; recombinant Pol eta, fluorescent DNA replication assay; 1.2% of 390,000 active; Q9Y253; Potency, µM (doses to about 114 µM), hits mostly inhibitors
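Fluorescent replication assay: 50 nM final substrate added after a 15 min room-temperature compound preincubation with 10 nM enzyme. Signal taken at 0 min and again at 10 min.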
Each line names hits and unclear results; the compound was inactive in the other large screens. Rows were chosen to be rich in hits. Some 2.8% of all compounds tested hit in one or more screens of this group. Unless noted, calls follow the shape of the dose curve; as a rule, active = well fitted inhibition curve with a large enough effect; inconclusive = small, poorly fitted or top-dose-only effect, or another doubt; inactive = no such curve, though single readings can be large or run the other way.

COc1ccc2cc(OCC(=O)NNC(=O)Nc3ccc(OC)c(OC)c3)ccc2c1	POLB inh 50.1µM, Pol iota inh 20µM, POLH inh inconclusive
O=C(ONC(=O)C1C2C=CC(C2)C1C(=O)NOC(=O)c1ccccc1)c1ccccc1 (stereo not drawn)	none (no result: POLB inh)
O=C(N/N=C/c1ccc(OC(F)F)cc1)c1ccc(Br)cc1	POLB inh 79µM
CC(Nc1cccc2ccccc12)C(=O)N/N=C/c1ccc([N+](=O)[O-])cc1 (stereo not drawn)	none
CS(=O)(=O)Nc1ccc(-c2ccc(/C=C3\SC(N)=NC3=O)o2)cc1	POLB inh 39.8µM, Pol iota inh inconclusive, PI5P4K alpha inh -65.0, POLH inh inconclusive
O=C(NC(=S)Nn1cnnc1)c1ccc(F)cc1Cl	PI5P4K alpha inh -53.6
O=C(O)c1ccc2c(c1)S(=O)(=O)c1cc(Cl)ccc1C2=O	PI5P4K alpha inh -52 (no result: POLB inh)
Cc1cnc2ccc3ccccc3c2c1C	none (no result: POLB inh, PI4K2A inh, PI5P4K alpha inh, POLH inh)
O=C(COc1ccccc1[N+](=O)[O-])OCCCOC(=O)COc1ccccc1[N+](=O)[O-]	none
O=C1NC(Cc2ccccc2)C(=O)N1Cc1ccccc1 (stereo not drawn)	none (no result: POLB inh)
O=C(COc1ccc2ccccc2c1)NNC(=O)Nc1ccc(F)cc1F	POLB inh inconclusive, Pol iota inh inconclusive
Cn1c(=O)n(C)c2cc(N3CCCCC3)c(NC(=O)c3ccc(Cl)cc3)cc21	none (no result: PI5P4K alpha inh)
CCn1c(SCC(=O)c2ccc(CNC(C)=O)o2)nnc1-c1cccs1	POLB inh 44.7µM, Pol iota inh inconclusive, POLH inh inconclusive (no result: PI5P4K alpha inh)
Cc1c(Cl)sn(-c2ccc(Cl)cc2)c1=O	PI5P4K alpha inh -73
Cc1ccc(NC(=O)CN2C(=O)N/C(=C/c3cc(C)n(-c4cccc(C(=O)O)c4)c3C)C2=O)cc1	POLB inh 10µM, POLK inh inconclusive, Pol iota inh 45µM, PI5P4K alpha inh inconclusive, POLH inh 20µM
O=C(O)C1CSC(c2ccncc2)N1 (stereo not drawn)	none
N#Cc1c(C(F)(F)F)cc(-c2ccccc2)[nH]c1=O	none (no result: PI5P4K alpha inh)
C#CCOCCOCCOCCNc1nc(N2CCN(C(=O)Cn3cc(CCCN=C(N)N)nn3)CC2)nc(N2CCN(C(=O)[C@H]([C@@H](C)CC)n3cc(CCC(=O)O)nn3)CC2)n1	Pol iota inh 89.1µM
O=C(NC(=S)Nc1ccc(NC(=O)c2ccco2)cc1)c1ccccc1	Pol iota inh 89µM
O=C1CCCc2oc3ccc(NS(=O)(=O)c4cccc5cccnc45)cc3c21	Pol iota inh inconclusive, POLH inh 89µM
O=C(O)C[C@@H]1C(=O)O[C@@H]2C(COC(=O)c3cc(O)c(O)c(O)c3)O[C@@H](OC(=O)c3cc(O)c(O)c(O)c3)[C@@H](OC(=O)c3cc(O)c(O)c4c3[C@H]1[C@H](O)C(=O)O4)[C@H]2OC(=O)c1cc(O)c(O)c(O)c1 (stereo partly drawn)	POLB inh 0.178µM (no result: POLK inh, PI4K2A inh, Pol iota inh, PI5P4K alpha inh, POLH inh)
C=CCOC(=O)C(=O)/C=C/c1ccc2c(c1)Cc1ccccc1-2	Pol iota inh 13µM
CC(Cc1c[nH]c2ccccc12)C(=O)O (stereo not drawn)	POLB inh 7.1µM, POLK inh inconclusive
NC(=O)C1(N2CCCCC2)CCN(C(=O)Nc2ccc(Cl)c(Cl)c2)CC1	none (no result: PI5P4K alpha inh, POLH inh)
CS[C@@H]1SC[C@H]2C(=O)N(C)C(C(C)C)C(=O)OC[C@@H](NC(=O)c3cnc4ccccc4n3)C(=O)N[C@@H](C)C(=O)N(C)[C@H]1C(=O)N(C)C(C(C)C)C(=O)OC[C@@H](NC(=O)c1cnc3ccccc3n1)C(=O)N[C@@H](C)C(=O)N2C (stereo partly drawn)	POLK inh 21µM (no result: POLB inh, PI4K2A inh, Pol iota inh, PI5P4K alpha inh, POLH inh)
CCN(CC)CCN	none (no result: POLB inh, POLK inh, Pol iota inh, PI5P4K alpha inh, POLH inh)
O=C(N/N=C/c1ccc2ncccc2c1)c1ccco1	PI5P4K alpha inh -76.7
O=c1oc2ccc(F)cc2c2c1C1O[C@](c3ccsc3)(Cc3c1ccc1ccccc31)O2	POLB inh 10µM (no result: POLK inh, PI4K2A inh, Pol iota inh, PI5P4K alpha inh, POLH inh)
O=C(NCC(c1cccnc1)N1CCc2ccccc21)c1cccc(Br)c1 (stereo not drawn)	none (no result: PI5P4K alpha inh)
Cn1c(=O)oc2cc(S(=O)(=O)NC(Cc3ccccc3)C(=O)Nc3ccc(F)cc3)ccc21 (stereo not drawn)	none (no result: PI5P4K alpha inh)
O=C1N=C(N2CCN(c3ccccc3)CC2)S/C1=C\c1cn[nH]c1-c1ccccc1	PI5P4K alpha inh -51.5
COCCN(C(=O)COC(=O)COc1ccc2c(c1)CCC2)c1c(N)n(Cc2ccccc2)c(=O)[nH]c1=O	none (no result: POLB inh)
Cc1cccc(C(=O)Nc2sc(C)c(-c3ccccc3)c2C#N)c1	Pol iota inh inconclusive
CCC(=O)Nc1nnc(SCc2cc(=O)c3cc(C)ccc3[nH]2)s1	none (no result: PI5P4K alpha inh)
COc1ccc(N=C2S/C(=C\c3ccc(OCC(=O)O)cc3)C(=O)N2CCc2c[nH]c3ccccc23)cc1	POLB inh 3.98µM, POLK inh 15.8µM, Pol iota inh inconclusive, PI5P4K alpha inh -57.2
COc1cc(/C=C2\C(=N)N3N=C(S(C)(=O)=O)SC3=NC2=O)cc(OC)c1OCCOc1cccc(C)c1	POLB inh inconclusive, PI5P4K alpha inh inconclusive, POLH inh inconclusive
COCCNC(=O)Cn1nc(C)c2c(C)n(-c3ccc(C)cc3)nc2c1=O	none (no result: PI5P4K alpha inh)
N#Cc1cccc2c1-c1ccccc1/C2=N/NC(N)=S	Pol iota inh 20µM, POLH inh inconclusive
CCOc1cccc(CNc2ccc(O)cc2)c1OCc1ccc(Cl)cc1Cl	PI4K2A inh -57.7, Pol iota inh 3.16µM, POLH inh inconclusive
COC(=O)CCC(=O)OC1(C)C(=O)C2=CN(CC(C)C)C(c3ccc(OC)cc3)=CC2=C(Br)C1=O (stereo not drawn)	none (no result: POLK inh, PI4K2A inh, Pol iota inh, PI5P4K alpha inh, POLH inh)
O=C(NCCc1c[nH]c2ccccc12)Nc1ccccc1C(F)(F)F	none (no result: PI5P4K alpha inh)
C=C(C)C(=O)OCC(O)CO (stereo not drawn)	none (no result: POLB inh, POLK inh, Pol iota inh, PI5P4K alpha inh, POLH inh)
O=C1C=C(N2CCOCC2)c2cccc3cccc1c23	none (no result: POLB inh, POLK inh, Pol iota inh)
CN(C)c1nc(Nc2ccc(F)cc2)nc(Oc2ccc(F)cc2)n1	none
O=C1NC(=S)SC1=Cc1cccs1	Pol iota inh inconclusive, PI5P4K alpha inh -67 (no result: POLB inh)
O=C(O)CSc1c2c(nc3cc(C(=O)Nc4cccc(C(F)(F)F)c4)ccc13)CCC2	POLB inh inconclusive, POLK inh inconclusive, Pol iota inh inconclusive, PI5P4K alpha inh inconclusive, POLH inh 39.8µM
CCOC(=O)COc1ccc(Br)cc1/C=C/c1[nH]c(=O)[nH]c(=O)c1[N+](=O)[O-]	POLB inh 56µM, PI4K2A inh inconclusive, Pol iota inh inconclusive, PI5P4K alpha inh -59, POLH inh 45µM
O=c1cc(-c2ccc(O)cc2)oc2c(C3OCC(O)C(O)C3O)c(O)c(C3OC(CO)C(O)C(O)C3O)c(O)c12 (stereo not drawn)	POLB inh 18µM, POLK inh 50µM, Pol iota inh inconclusive, POLH inh 7.9µM
COc1cc(Nc2nc(SCC(=O)c3ccc(Br)cc3)nc3ccccc23)cc(OC)c1	POLB inh inconclusive, Pol iota inh 79.4µM, POLH inh inconclusive (no result: PI5P4K alpha inh)
Cc1[nH]n(-c2ccccc2)c(=O)c1C(c1ccc(O)c([N+](=O)[O-])c1)c1c(C)[nH]n(-c2ccccc2)c1=O	Pol iota inh inconclusive, POLH inh 28µM (no result: POLB inh)
COCCNC(=O)C(c1ccc(O)cc1)N(Cc1ccco1)C(=O)CCC(=O)Nc1ccccn1 (stereo not drawn)	none
Cc1nc2n(c(=O)c1CCN1CCC(C(=O)c3ccc(F)cc3)CC1)CCS2	none (no result: POLB inh, POLK inh, Pol iota inh, PI5P4K alpha inh, POLH inh)
Cc1ccc2oc(-c3cccc(NC(=S)NC(=O)/C=C/c4ccco4)c3)nc2c1	POLB inh 44.7µM, POLK inh inconclusive, Pol iota inh inconclusive, POLH inh 12.6µM
CN(C)C1CCC(CC2CCc3ccccc32)CC1 (stereo not drawn)	none (no result: POLB inh, PI4K2A inh, PI5P4K alpha inh, POLH inh)
